SMARCA2 activ – SMARCA2 (BRM) function activators, primary screen, cell-based, luminescence, high throughput; MG213 cells, MMTV-luciferase reporter, dexamethasone, overnight; activation, % at 9.1 µM; hit rate 1% among 370,000; AID 652017, 2013; in the data active = activation above about 7.8%;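 also: 0% = vehicle wells and 100% = reference activator wells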
GalR3 antag – GalR3 antagonists in HEK293 cells, primary screen, cell-based, fluorescence readout. inhibition, % at 3 µM. Galanin receptor type 3 (Homo sapiens), O60755. HEK293 GalR3-CNG cAMP membrane potential fluorescence; galR3 body fused to GalR1 C-terminus. hit rate 0.44% among 360,000. AID 651719, 2012;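 active = inhibition above the screen-wide average plus 3 SD, cut at about 13% in these data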;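 also: forskolin and galanin both at EC90 stimulate the cells; cAMP rise reported by CNG channel membrane potential dye signal; 0% = forskolin plus galanin with DMSO and 100% = forskolin alone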
Target sequence (O60755 1-299 limits assumed): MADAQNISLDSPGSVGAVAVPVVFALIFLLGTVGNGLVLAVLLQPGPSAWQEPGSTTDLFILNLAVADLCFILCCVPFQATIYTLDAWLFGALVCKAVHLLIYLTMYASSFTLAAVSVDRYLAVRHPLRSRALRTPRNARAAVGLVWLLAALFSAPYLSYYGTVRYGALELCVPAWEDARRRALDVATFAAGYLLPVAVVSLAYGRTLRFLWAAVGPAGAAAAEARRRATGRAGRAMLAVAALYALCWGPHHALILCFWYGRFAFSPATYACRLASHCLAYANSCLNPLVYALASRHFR
FXN GAA850 act – FXN promoter activators, primary screen, cell-based, luciferase luminescence, HEK293 lucGAA850. hit rate 0.56% among 360,000. activation, % at 6 µM. HEK293 lucGAA850 FXN promoter luciferase reporter, 24 h; percent of 10 µM SAHA response;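 active = activation above the average of all compounds screened plus 3 SD, cutoff fixed separately per campaign, cut at about 7.5% in these data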;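 also: 0% = DMSO wells and 100% = 10 µM SAHA wells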
Hsp70 act – Hsp70 transcriptional activators, primary screen, cell-based, HeLa, Hsp70 promoter luciferase, luminescence, 10 µM; activation, % at 10 µM; HeLa Hsp70 promoter luciferase reporter; scaled: vehicle 0, proteasome-inhibitor control 100%; hit rate 0.04% among 200,000;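 active = activation above the mean across all tested compounds plus 3 SD, cutoff set per campaign, cut at about 5.5% in these data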;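 also: 100% = MG132 at 30 µM as the positive control and 0% = DMSO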
HIF activator – HIF pathway transcriptional activators, primary screen, cell-based, U2OS HRE-luciferase, luminescence | hit rate 0.32% among 300,000 | activation, % at 7.5 µM (by protocol) | U2OS HRE-luciferase reporter; normalized: DMSO 0%, desferrioxamine 100%;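 active = mean activation of at least 10% of the iron chelator positive control signal, with at least half of replicates also reaching 10%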
SMARCA2 conf – SMARCA2 (BRM) function activators, confirmation, cell-based, luminescence, triplicate; shares compounds with SMARCA2 activ; MG213 cells, MMTV-luciferase with dexamethasone, overnight; MG213 cells expressing E1A, Rb sequestered; DMSO wells 0%, reference activator 100%; activation, % at 9.1 µM; hit rate 30% among 3,500; AID 652260, 2013;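 active = activation above its plate's cutoff, the mean activation of tested wells plus 3 SD, cut at about 7.9% in these data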
VP16 Luc act – GAL4-VP16 luciferase reporter activation, counter-screen for SMARCA2 (BRM) activator project, cell-based, pG5luc, luminescence, high throughput | hit rate 41% among 3,500 | AID 686939, 2013 | HEK293 GAL4-VP16 pG5luc reporter; scaled: DMSO wells 0%, SAHA wells 100% | shares compounds with SMARCA2 activ | activation, % at 9.1 µM;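 active = activation above the solvent-only control well mean plus 3 SD, averaged across control plates, cut at about 5.2% in these data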
Numbers without * were called inactive; · = no result given; ! = repeats disagree. Only some compounds are listed: those with a hit (about 2.2% of all), similar ones and a draw of the others.

SMILES	SMARCA2 activ	GalR3 antag	FXN GAA850 act	Hsp70 act	HIF activator	SMARCA2 conf	VP16 Luc act
C=CCOC(=O)N[C@H](c1ccc2ccccc2c1)[C@H](C)/C=C/CC(=O)OC	-3.3	·	·	·	·	·	·
CCCN(CCC)CCCNC(=S)Nc1ccc2nc(N3CCCC3)cc(C)c2c1	14.8*	-2.5	1.0	0.0	0.9	16.2*	-0.5
C=CCCC(=O)N1CCC(C(=O)NCC2COc3ccccc3O2)CC1 (stereo not given)	1.3	·	·	·	·	·	·
CCCNc1ccc(C(=O)OCC)cc1[N+](=O)[O-]	9.3*	-1.2	7.0	0.1	3.0	8.4*	4.4
COc1ccccc1-c1nnc(Nc2nc3c(OC)cccc3s2)o1	14.8*	-5.2	-11.2	0.1	4.6	6.3	24.4*
COC(=O)CC1C(=O)NCCN1C(=O)CSc1nnc(Nc2ccc(C)cc2)s1 (stereo not given)	-2.5	-0.7	0.2	0.0	1.4	·	·
COc1ccc(-n2cc(COC(=O)NCCc3c[nH]c4ccccc34)nn2)cc1	0.4	·	·	·	·	·	·
O=C1C2C3CCC(O3)C2C(=O)N1c1nccs1 (stereo not given)	9.5*	-5.0	-0.4	·	·	-0.2	-0.1
C/C(CC(=O)Nc1cc(C)cc(C)c1)=N\NC(=O)c1ccccn1	9.8*	2.5	2.8	0.1	4.2	-1.6	3.2
COC(=O)[C@H](C(C)C)N(CCc1cn(CC2CCCCC2)nn1)S(=O)(=O)c1ccccc1Br	-5.2	·	·	·	·	·	·
COC(=O)c1c(-c2cccnc2)csc1NC(=O)c1ccc2c(c1)OCO2	9.4*	-2.4	6.4	·	3.4	7.1	15.3*
Cc1onc(-c2ccccc2Cl)c1C(=O)NC(=S)Nc1ccc(C(C)(C)C)cc1	10.6*	-5.7	-0.1	·	-0.1	3.2	-0.5
CCCC(C)NC(=O)CN(Cc1ccco1)S(=O)(=O)c1ccccc1 (stereo not given)	14.8*	-1.7	0.7	·	·	-3.6	-0.8
COc1ccc(CN2C(C(=O)NC3CCCC3)CSCCS2(=O)=O)cc1 (stereo not given)	-4.8	·	·	·	·	·	·
Cc1cc(C)nc(N2CCN(C(=O)CSc3nc4ccccc4nc3N3CC(C)OC(C)C3)CC2)n1 (stereo not given)	-0.7	·	·	·	·	·	·
CC(=O)c1c(C)[nH]c(-c2ccccc2)nc1=S	10.6*	2.5	3.2	·	0.2	-2.6	-0.3
Cc1cc(C(=O)COC(=O)c2ccc(O)cc2)c(C)n1CC1CCCO1 (stereo not given)	-0.4	11.7	7.5	-0.3	0.8	·	·
Cc1ccccc1NC(=O)/C(C#N)=C/c1ccc[nH]1	9.5*	-6.1	5.3	·	3.3	1.1	5.3*
CCN(CC)CCNC(=S)Nc1ccc2nc(N3CCCC3)cc(C)c2c1	9.6*	-4.8	1.7	-0.2	0.4	15.3*	0.3
O=C(COC(=O)CNS(=O)(=O)c1cccc(Br)c1)NC(=O)Nc1ccc2c(c1)OCCO2	11.0*	-3.7	0.7	0.0	·	7.5	1.4
Cn1c(CNC(=O)C2CCCCC2)cc2ccccc21	8.2*	-9.6	-1.4	·	-1.4	-1.2	-0.3
Cn1c2ccccc2c(=O)c2ccc(NCCc3cccs3)cc21	9.0*	-7.0	10.0*	·	·	9.4*	13.9*
O=C(c1cccc(NC2=NC3CS(=O)(=O)CC3S2)c1)N1CCN(c2ccc(F)cc2)CC1 (stereo not given)	8.2*	·	-0.7	·	-0.2	4.5	0.4
CCOC(=O)c1cnc2c(C(=O)OC)cccc2c1NCc1ccco1	8.0*	-4.1	2.3	0.1	·	7.3	0.8
CC(=O)N1c2ccc(S(=O)(=O)N3CCC(C(=O)NCc4ccc(C)cc4)CC3)cc2CC1C (stereo not given)	11.4*	-9.0	0.3	·	-0.3	-2.1	0.8
SMILES	SMARCA2 activ	GalR3 antag	FXN GAA850 act	Hsp70 act	HIF activator	SMARCA2 conf	VP16 Luc act
COC(=O)[C@]12C[C@H](CC(=O)NCc3cccc(C(F)(F)F)c3)C(=O)N(Cc3ccccc3)C1=C[C@H](C1CCCC1)O[C@@H]2C	-3.1	-3.9	·	·	·	·	·
O=C(CO/N=C/c1ccc(Cl)cc1Cl)NNC(=O)c1cccc(Cl)c1	-2.8	-5.1	1.7	·	0.1	·	·
O=C(Nc1ccc2c(c1)OCO2)C(=O)c1c[nH]c2ccccc12	9.2*	0.9	2.6	·	0.7	4.5	7.7*
CCn1c(CNC(=O)C2CCCCC2)cc2ccccc21	-1.7	-12.1	2.5	·	-2.8	·	·
Cc1ccc(C(=O)OCc2cc(=O)n3c(C)csc3n2)s1	8.8*	-4.6	2.3	·	·	7.8	1.4
Cc1ccc(S(=O)(=O)c2nc(-c3ccccc3Br)oc2N(C)C)cc1	-1.9	-1.5	-1.6	·	0.9	·	·
CCN(CC)CCNc1nc2cc(OC)c(OC)cc2c2nc(-c3ccccc3)nn12	9.7*	-1.0	-4.2	0.0	1.5	26.0*	0.9
NNC(=O)c1ccc(COc2ccccc2)cc1	-0.2	-5.2	0.6	-0.4	0.0	·	·
CCOC(=O)C1=C(C)OC(N)=C(C#N)C1c1c(C)nn(-c2ccc(C)cc2)c1Cl (stereo not given)	·	·	·	-0.5	0.1	·	·
c1ccc(Oc2nc(-c3ccccn3)nc3ccccc23)cc1	4.1	-3.3	3.2	·	0.1	·	·
CCn1c(COc2ccc(C)cc2)nnc1SCc1cccc(C(F)(F)F)c1	-4.5	·	·	·	·	·	·
Clc1ccc(CO/N=C2\CCCc3nonc32)cc1	12.9*	-8.8	4.2	-0.2	1.4	8.1*	4.0
Cc1[nH]c2ccccc2c1CCN(Cc1cccs1)C(=O)Nc1cccc2c1OCO2	-3.4	·	·	·	·	·	·
C=CCN1[C@@H](Cc2ccccc2)COc2cccc(F)c2S1(=O)=O	-1.4	·	·	·	·	·	·
COC(=O)C1=C(C)N(Cc2ccccc2C(F)(F)F)C(=NCc2ccccc2)NC1c1cccc(F)c1 (stereo not given)	-3.2	-6.7	·	·	·	·	·
COc1ccc(C(=O)C[n+]2cc(-c3ccc(OC)cc3)n3c2CCCC3)cc1	-2.9	3.9	1.2	-0.4	-0.1	·	·
CCCCNc1nc2c(c(=O)n(C)c(=O)n2C)n1CCC	-5.2	1.1	2.3	·	-0.2	·	·
COc1ccccc1CNC(=O)Cc1ccccc1	9.5*	-7.5	4.1	·	0.7	2.5	4.8
COc1ccc(/C=N\NC(=O)CN2CCN(Cc3ccccc3)CC2)cc1OCc1ccccc1	-5.5	·	·	·	·	·	·
CCc1ccc(NC(=S)NC(=O)c2c(-c3ccccc3Cl)noc2C)cc1	4.6	4.3	-1.5	·	0.2	·	·
COc1cccc(OC)c1C(=O)NC(=O)Nc1c(F)cc(F)cc1F	2.3	-1.5	0.5	·	-0.9	·	·
COc1ccc(COCC(O)CN2CCc3ccccc3C2)cc1OC (stereo not given)	8.8*	0.2	-2.6	0.3	0.5	-2.0	3.4
COc1ccc(C(C(=O)N(C)C2CCCC2)N(Cc2ccc(F)cc2)C(=O)c2ncn[nH]2)cc1OC (stereo not given)	-5.8	·	·	·	·	·	·
